Results on 52 molecules are retold here after the supplement of paper PMC11150407.

As a reminder, the cell viability is a read-out of living cells in per cent, often relative to untreated cells.

Where a name gives a salt, the structure may show the parent alone. Hit rate of the full screen: of about 2,100 compounds, about 180 (8.6%) showed an effect of 50% or more. This excerpt belongs to a sample that is enriched for strong results.

In this experiment the test system is MOLM1 and UCSD/AML1 (averaged). Kind of experiment: cell viability relative to DMSO control (POC); higher = less growth inhibition. The note with it: 1 µM; 72 h. The method, then:
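Primary viability screen in the 3q26 EVI1-high AML cell lines MOLM1 and UCSD/AML1 (1.5e3 cells/well, 384-well), compounds at 1 uM for 72 h. ATP CellTiter-Glo read-out given as percent of viable cells over DMSO control (POC), averaged over duplicates. DMSO was the negative control and 5 uM etoposide the positive control. This mapping covers the MicroSource Spectrum and Selleck anticancer libraries (drug names).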
On to `CC(C)C1=CC2=CC[C@@H]3[C@](C)(CCC[C@@]3(C)C(=O)O)[C@H]2CC1`, for which the cell viability is 103%.
With `CC(=O)O[C@H]1C[C@@H](OC(C)=O)C(C)(C)[C@@H]2C[C@@H](OC(C)=O)[C@]3(C)[C@H](CC[C@@]4(C)[C@H](c5ccoc5)OC(=O)[C@H]5O[C@@]534)[C@@]12C` the figure was 83.3%.
Consider `COc1ccc(-c2cc(=O)c3c(O)c(OC)c(O[C@@H]4O[C@H](CO[C@@H]5O[C@@H](C)[C@H](O)[C@@H](O)[C@H]5O)[C@@H](O)[C@H](O)[C@H]4O)cc3o2)cc1`, for which the cell viability turned out to be 101%.
With `CC(C)C[C@H](NC(=O)[C@H](Cc1ccccc1)NC(=O)c1cnccn1)B(O)O` [Bortezomib (Velcade)] the figure was 0.861%.
With `CC(C)C[C@H](NC(=O)[C@@H](O)[C@H](N)Cc1ccccc1)C(=O)O` [Ubenimex (Bestatin)] the figure was 66.5%.
With `CSCCC(N)C(=O)NC(CC(C)C)C(=O)NC(Cc1ccccc1)C(=O)O` (configuration not stated) the figure was 97.7%; with `COc1ccc(-c2cc(=O)c3c(OC)c(OC)c(OC)c(OC)c3o2)cc1OC`, 75.6%; with `C[C@H]1COC2(CCN(c3nc(=O)c4cc(C(F)(F)F)cc([N+](=O)[O-])c4s3)CC2)O1` (racemic) [BTZ043 racemate], 83.5%.
On to `Nc1ccn([C@@H]2O[C@H](CO)[C@@H](O)C2(F)F)c(=O)n1` [Gemcitabine (Gemzar)], for which the cell viability was 8.79%.
Regarding `Nc1ccn([C@@H]2O[C@H](CO)[C@@H](O)[C@@H]2O)c(=O)n1` [Cytarabine], the cell viability stood at 7.02%.
With `N=c1ccn2c(n1)O[C@H]1[C@H](O)[C@@H](CO)O[C@H]12` the figure was 5.77%; with `NC(=O)c1ncn([C@@H]2O[C@H](CO)[C@@H](O)[C@H]2O)c1N`, 119%.
Then `Nc1ccn([C@@H]2O[C@H](CO)[C@@H](O)[C@@H]2O)c(=O)n1`, with 8.69%.
Then `Nc1ccn([C@@H]2O[C@H](CO)[C@@H](O)C2(F)F)c(=O)n1` [Gemcitabine HCl (Gemzar)], with 10.8%; and `C[N+](C)(C)CCOP(=O)(O)OP(=O)([O-])OC[C@H]1O[C@@H](n2ccc(N)nc2=O)[C@H](O)[C@@H]1O`, with 85.3%; and `NC(=O)c1ncn([C@@H]2O[C@H](CO)[C@@H](O)[C@H]2O)n1`, with 94.7%.
Consider `O=c1[nH]cnc2c1ncn2[C@@H]1O[C@H](CO)[C@@H](O)[C@H]1O`, for which the cell viability came out at 109%.
Then `COC(=O)[C@H](OC(C)=O)[C@H]1C(C)(C)[C@H](OC(C)=O)[C@@H]2CC3=C4CC(=O)O[C@@H](c5ccoc5)[C@]4(C)CC[C@@H]3[C@@]1(C)C2=O`, with 94.8%; and `COc1cc2c(cc1OC)C(=O)OC2`, with 103%; and `COc1ccc2c(c1)OC[C@@H](Cc1ccc(OC)c(OC)c1)[C@H]2O`, with 96.9%.
Regarding `CC(=O)O[C@@H]1CC2C(C)(C)C(=O)C3OC3[C@]2(C)C2CC[C@@]3(C)[C@H](c4ccoc4)OC(=O)C4OC43[C@@]21C` (some centres not stated), the cell viability was 95.3%.
Regarding `CC(C)c1c(O)ccc2c1CCC1[C@@](C)(C=O)CCC[C@]21C` (some centres not stated), the cell viability stood at 96.4%.
For the molecule `C[C@@H]1CC[C@@]2(OC1)O[C@H]1C[C@H]3[C@@H]4CC[C@@H]5C[C@@H](O)CC[C@]5(C)[C@H]4CC[C@]3(C)[C@H]1[C@@H]2C`, the cell viability was 97.4%.
Take `O=C(OOC(=O)c1ccccc1)c1ccccc1`: the cell viability came to 101%.
With `CN(NC(=O)CC(=O)NN(C)C(=S)c1ccccc1)C(=S)c1ccccc1` [Elesclomol] the figure was 1.23%; with `O=C(CC(=O)c1ccccc1)c1ccccc1`, 80.9%; with `CCCCCCCCCCCCCCCCCCOCC(O)CO` (configuration not stated), 85%.
Then `COc1ccc(-c2coc3cc(O)ccc3c2=O)cc1`, with 108%; and `CC12CCCC(O)(C1)C1CC(C)(C)C1CC2` (stereo not drawn) [beta-CARYOPHYLLENE ALCOHOL], with 111%; and `CC(=O)OC1CCC23CC1(C)CCC2C(C)(C)CC3OC(C)=O` (configuration not stated), with 96.1%.
Take `CCOc1cc2ncc(C#N)c(Nc3ccc(OCc4ccccn4)c(Cl)c3)c2cc1NC(=O)/C=C/CN(C)C` [Neratinib (HKI-272)]: the cell viability is 14.7%.
With `COc1cc2ncnc(Nc3ccc(F)c(Cl)c3)c2cc1NC(=O)/C=C/CN1CCCCC1` the figure was 50.9%; with `CN(C)C/C=C/C(=O)Nc1cc2c(Nc3ccc(F)c(Cl)c3)ncnc2cc1O[C@H]1CCOC1` [Afatinib (BIBW2992)], 52.9%.
With `CCOc1cc2ncc(C#N)c(Nc3ccc(F)c(Cl)c3)c2cc1NC(=O)/C=C/CN(C)C` [Pelitinib (EKB-569)] the figure was 14.4%.
As to `COc1ccc2cc([C@H](C)CO)ccc2c1`, the cell viability stood at 103%.
Then `COC(=O)C[C@H]1C(C)(C)[C@@H](O)[C@@H]2CC3=C4C=C(OC)O[C@@H](c5ccoc5)[C@]4(C)CCC3[C@@]1(C)C2=O` (stereo partly drawn) [3-DEOXO-3beta-HYDROXYMEXICANOLIDE 16-ENOL ETHER], with 100%; and `CCOC(=O)C(Cc1ccc(O)cc1)NC(C)=O` (configuration not stated), with 105%; and `C/C(=C\C(=O)Nc1ccccc1C(=O)O)c1ccc2ccccc2c1`, with 104%.
Take `COc1cc(C/C=C/c2ccccc2)c(OC)cc1O`: the cell viability amounted to 93.6%.
Then `COc1cc(O)c(C)c(O)c1`, with 106%.
With `COc1ccc(C(=O)CC(=O)O)c2c1C=CC(C)(C)O2` the figure was 99.5%.
As for `CC(C)=CCC/C(C)=C/CC/C(C)=C/CC/C(C)=C/CC/C(C)=C/CC/C(C)=C/CC/C(C)=C/CC/C(C)=C/CC/C(C)=C/CO`, the cell viability amounted to 83.6%.
With `O=c1c(-c2ccc(O)cc2)coc2c([C@@H]3O[C@H](CO)[C@@H](O)[C@H](O)[C@H]3O)c(O)ccc12` the figure was 120%; with `CN1CCCC(n2nc(Cc3ccc(Cl)cc3)c3ccccc3c2=O)CC1` (configuration not stated), 101%.
With `CNC(=O)c1cc(COc2nnc(Nc3ccc(Cl)cc3)c3ccoc23)ccn1` [Telatinib (BAY 57-9352)] the figure was 94.5%; with `Clc1ccc(Nc2nnc(Cc3ccncc3)c3ccccc23)cc1` [Vatalanib dihydrochloride (PTK787)], 44.6%.
Then `C=C(C)[C@H]1COc2cc3oc(=O)ccc3cc2O1`, with 93.3%; and `CC(C)C[C@@H](C(=O)N[C@H](C(=O)OC1CCCC1)c1ccccc1)[C@H](O)C(=O)NO` [Tosedostat (CHR2797)], with 77.5%.
Turning to `O=C([O-])c1ccccc1O.[Na+]`, the cell viability turned out to be 102%.
With `COc1ccc2[nH]c([S+]([O-])Cc3ncc(C)c(OC)c3C)nc2c1` (configuration not stated) the figure was 92.4%.
Then `COc1c(C)cnc(Cn2cnc3c(Cl)nc(N)nc32)c1C`, with 4.8%.
With `COc1cc(-c2coc3cc(O)c(OC)c(O)c3c2=O)cc(O)c1OC` the figure was 90.5%.
